The record followed here is the antibiotic and cytotoxicity screens of Wong et al. (2023).

Hit rate of the full screen: of about 39,000 compounds, about 3,300 (8.5%) were called active. For the sample, actives were picked, then their nearest neighbours and some compounds at random.

In the experiment the test system is HepG2. Briefly: cytotoxicity call (relative viability < 0.9). Conditions: 10 µM.
Regarding `C[C@H]1CN([C@@H](C)CO)C(=O)Cc2cc(NC(=O)NC3CCCCC3)ccc2O[C@H]1CN(C)S(C)(=O)=O`, the cytotoxicity call was “inactive”. As to `CCN1CCC[C@@H]1CN1CNC(=S)NC1`, the cytotoxicity call was “active”. Consider `Nc1ncnc2c1ncn2CCN1CCCCC1`, for which the cytotoxicity call is “inactive”. The value for `COCC(=O)N1C[C@H](C)[C@@H](OC)CN(C)C(=O)c2cc(NC(=O)c3ccc(F)cc3)ccc2OC[C@@H]1C` was “inactive”.

Turning to `C[C@H](CO)N1C[C@H](C)[C@H](CN(C)Cc2ccc(C(=O)Nc3ccccc3N)cc2)Oc2ccc(NC(=O)Nc3ccc(C(F)(F)F)cc3)cc2C1=O`, the cytotoxicity call was “active”. Turning to `CCOC(=O)c1c(CN2CCN(Cc3ccccc3)CC2)n(-c2ccccc2)c2cc(Br)c(O)cc12`, the cytotoxicity call is “inactive”. Take `C=CCOC(=O)[C@@H]1[C@H]2C(=O)O[C@H](c3ccccc3)[C@H](c3ccccc3)N2[C@H](c2ccc(OCCOC(=O)[C@H]3C[C@H]4C(=O)NCC(=O)N4[C@H]3c3cccc(OCCO)c3)cc2)[C@@]12C(=O)Nc1ccccc12`: the cytotoxicity call is “inactive”. With `CC(/C=C/C(=O)NO)=C\c1ccccc1OCc1cn(C[C@@H]2CCCN2S(=O)(=O)c2ccc(C)cc2)nn1`, the cytotoxicity call is “active”. As for `COc1ccc(S(=O)(=O)Nc2ccc3c(c2)C(=O)N([C@@H](C)CO)C[C@H](C)[C@H](CN(C)Cc2ccc(Cl)c(Cl)c2)OCCCC[C@@H](C)O3)cc1`, the entry is “active”; as for `CC(C)NC(=O)Nc1ccc2c(c1)CC(=O)N([C@H](C)CO)C[C@@H](C)[C@H](CN(C)S(=O)(=O)c1ccc(Cl)cc1)O2`, “inactive”; as for `COc1ccccc1CNC(=O)C[C@H]1C[C@H]2c3cc(NS(=O)(=O)c4ccc(F)cc4)ccc3O[C@H]2[C@@H](CO)O1`, “inactive”. `COc1ccc(S(=O)(=O)Nc2cccc3c2O[C@H](CN(C)Cc2ccc(-c4ccccc4)cc2)[C@@H](C)CN([C@H](C)CO)C3=O)cc1`: the cytotoxicity call is “active”. As for `Cc1ccc(S(=O)(=O)N(c2cccc(-n3cc(CCC(=O)NO)nn3)c2)S(=O)(=O)c2ccc(C)cc2)cc1`, the entry is “active”; as for `Cc1ccc(S(=O)(=O)N(C)C[C@H]2OCCCC[C@@H](C)Oc3ccc(NC(=O)Nc4ccc(C(F)(F)F)cc4)cc3C(=O)N([C@H](C)CO)C[C@@H]2C)cc1`, “inactive”; as for `CCOc1ccc(C(=O)Nc2ccc(S(=O)(=O)N3CCCC[C@@H]3c3cccnc3)cc2)cc1OCC`, “inactive”. As to `C[C@@H]1CN([C@@H](C)CO)C(=O)c2cc(NC(=O)CCN3CCOCC3)ccc2O[C@@H]1CN(C)Cc1ccc2c(c1)OCO2`, the cytotoxicity call was “inactive”. As for `COc1cc(C(=O)NS(=O)(=O)c2ccccc2C)ccc1Cc1cn(C)c2ccc(NC(=O)OC3CCCC3)cc12`, the entry is “inactive”. As for `C[C@@H]1CN([C@H](C)CO)C(=O)c2cc(NC(=O)CCCN(C)C)ccc2O[C@@H]1CN(C)S(=O)(=O)c1ccccc1`, the cytotoxicity call is “inactive”.

As for `Cc1noc(C)c1S(=O)(=O)Nc1ccc2c(c1)C(=O)N([C@H](C)CO)C[C@H](C)[C@@H](CN(C)S(C)(=O)=O)OCCCC[C@@H](C)O2`, the cytotoxicity call is “inactive”. `COc1cccc(NC(=O)C[C@@H]2CC[C@H]3[C@@H](COc4ccc(NC(=O)C5CCOCC5)cc4C(=O)N3C)O2)c1`: the cytotoxicity call is “inactive”. `C[C@@H]1CN([C@@H](C)CO)C(=O)c2cc(NC(=O)NC3CCCCC3)ccc2O[C@H]1CN(C)C(=O)Nc1cccc2ccccc12`: the cytotoxicity call was “inactive”.

As to `O=C(N[C@@H]1CC[C@H](CCNS(=O)(=O)c2ccc(F)cc2)O[C@@H]1CO)C1CC1`, the cytotoxicity call is “inactive”. For the compound `Cc1nc2c(cc1C(=O)NN)c(=O)n(C)c(=O)n2C`, the cytotoxicity call is “inactive”. With `COC(=O)c1c(CC[C@@H](CO)NC(=O)N2CCC[C@H]2Cn2cc(-c3ccccn3)nn2)oc(C(C)=O)c1C(=O)OC`, the cytotoxicity call was “inactive”. Consider `C[C@H](CO)N1C[C@H](C)[C@H](CN(C)Cc2ccc(C(=O)Nc3ccccc3N)cc2)Oc2ccc(NC(=O)Nc3cccc4ccccc34)cc2CC1=O`, for which the cytotoxicity call is “active”.

On to `COc1ccc(NC(=O)N(C)C[C@@H]2OCCCC[C@@H](C)Oc3ccc(NS(=O)(=O)c4ccc(F)cc4)cc3C(=O)N([C@H](C)CO)C[C@@H]2C)cc1`, for which the cytotoxicity call was “inactive”. As for `CN(C)CC#Cc1ccc([C@H]2[C@@H](CO)N3CCCCN(C(=O)CN(C)C)C[C@@H]23)cc1`, the entry is “inactive”; as for `C[C@@H]1CCCCO[C@@H](CN(C)C(=O)Nc2ccc(F)cc2)[C@H](C)CN([C@@H](C)CO)C(=O)c2cc(NC(=O)Nc3ccccc3)ccc2O1`, “inactive”; as for `C[C@@H]1CCCCO[C@H](CN(C)Cc2ccc(C(=O)O)cc2)[C@H](C)CN([C@H](C)CO)C(=O)c2cc(NS(=O)(=O)c3cccs3)ccc2O1`, “inactive”. `C[C@@H]1CN([C@H](C)CO)C(=O)Cc2cc(NS(=O)(=O)c3cccs3)ccc2O[C@@H]1CN(C)Cc1ccc(Oc2ccccc2)cc1`: the cytotoxicity call was “active”. Regarding `CC(C)N1C[C@H](C)[C@@H](CN(C)Cc2ccc(Oc3ccccc3)cc2)Oc2c(C(=O)Nc3ccncc3)cccc2C1=O`, the cytotoxicity call is “inactive”.

Consider `C[C@H]1CN([C@@H](C)CO)C(=O)Cc2cc(NS(=O)(=O)c3ccc(Cl)cc3)ccc2O[C@@H]1CN(C)Cc1ccc(Cl)c(Cl)c1`, for which the cytotoxicity call was “inactive”.

`C[C@H]1CCCCO[C@H](CN(C)Cc2ccc(Cl)c(Cl)c2)[C@@H](C)CN([C@@H](C)CO)C(=O)c2cc(NC(=O)NC3CCCCC3)ccc2O1`: the cytotoxicity call was “inactive”.

Turning to `C[C@H](CO)N1C[C@H](C)[C@H](CN(C)Cc2ccc(-c3ccccc3)cc2)Oc2ccc(NC(=O)Cc3ccccc3)cc2CC1=O`, the cytotoxicity call was “inactive”. On to `C[C@H]1CN([C@@H](C)CO)S(=O)(=O)c2ccc(C#Cc3ccccc3)cc2O[C@H]1CN(C)C(=O)CN(C)C`, for which the cytotoxicity call was “active”. Regarding `N#Cc1cccc(NCCN2CCNC2=O)n1`, the cytotoxicity call was “inactive”.

As to `C[C@H](CO)N1C[C@H](C)[C@H](CN(C)Cc2ccc(Oc3ccccc3)cc2)Oc2ccc(NC(=O)Nc3ccccc3)cc2C1=O`, the cytotoxicity call was “inactive”. As for `C[C@H]1CCCCO[C@H](CN(C)C(=O)C2CCCCC2)[C@@H](C)CN([C@@H](C)CO)C(=O)c2cc(NC(=O)Nc3ccc4c(c3)OCO4)ccc2O1`, the cytotoxicity call is “inactive”. The value for `C[C@H]1CN([C@@H](C)CO)C(=O)c2cc(NC(=O)CCC(F)(F)F)ccc2O[C@@H]1CN(C)Cc1ccc(C(F)(F)F)cc1` was “inactive”; that for `C[C@@H]1CCCCO[C@@H](CN(C)Cc2ccc(C(=O)O)cc2)[C@H](C)CN([C@H](C)CO)C(=O)c2cc(NC(=O)c3ccccc3)ccc2O1` was “inactive”. On to `C[C@H](CO)N1C[C@H](C)[C@H](CN(C)C)Oc2cc(C#C[C@@H](C)O)ccc2S1(=O)=O`, for which the cytotoxicity call was “inactive”. As to `Cc1noc(C)c1S(=O)(=O)Nc1ccc2c(c1)C(=O)N([C@H](C)CO)C[C@@H](C)[C@@H](CN(C)C(=O)Nc1ccc(C(F)(F)F)cc1)OCCCC[C@@H](C)O2`, the cytotoxicity call was “active”. The value for `C[C@H]1CN([C@@H](C)CO)C(=O)c2cc(NS(=O)(=O)c3ccc(F)cc3)ccc2O[C@@H]1CN(C)S(=O)(=O)c1cn(C)cn1` was “inactive”; that for `COc1ccc(CN(C)C[C@H]2OCCCC[C@H](C)Oc3ccc(NS(=O)(=O)c4ccc(F)cc4)cc3C(=O)N([C@H](C)CO)C[C@@H]2C)cc1` was “inactive”. As for `C[C@H](O)C#Cc1ccc2c(c1)O[C@H](CN(C)C(=O)CN(C)C)[C@@H](C)CN([C@H](C)CO)S2(=O)=O`, the cytotoxicity call was “inactive”. `C[C@@H]1CCCCO[C@H](CN(C)C(=O)Nc2ccc(F)cc2)[C@H](C)CN([C@@H](C)CO)C(=O)c2cc(NS(=O)(=O)c3ccc(Cl)cc3)ccc2O1`: the cytotoxicity call is “inactive”. With `C[C@@H]1CN([C@@H](C)CO)C(=O)Cc2cc(NS(=O)(=O)c3cccs3)ccc2O[C@H]1CN(C)S(=O)(=O)c1ccc(F)cc1`, the cytotoxicity call is “inactive”. For the compound `Cc1noc(C)c1S(=O)(=O)Nc1ccc2c(c1)CC(=O)N([C@@H](C)CO)C[C@@H](C)[C@@H](CN(C)Cc1ccc3c(c1)OCO3)O2`, the cytotoxicity call was “inactive”. On to `C[C@@H]1CN([C@H](C)CO)C(=O)Cc2cc(NS(=O)(=O)c3cn(C)cn3)ccc2O[C@@H]1CN(C)C(=O)NC1CCCCC1`, for which the cytotoxicity call is “inactive”. The value for `Cc1cc(C(=O)Nc2cccc3c2O[C@@H](CN(C)S(=O)(=O)c2ccc(Cl)cc2)[C@@H](C)CN([C@@H](C)CO)C3=O)n(C)n1` was “inactive”; that for `COc1ccc(C(=O)Nc2ccc3c(c2)C(=O)N(C)[C@@H]2CC[C@H](CC(=O)NCC4CC4)O[C@H]2CO3)cc1` was “active”.

Regarding `C[C@H](N[P@@](=O)(OC[C@H]1O[C@@H](n2ccc(N)nc2=O)C(F)(F)[C@@H]1O)Oc1ccccc1)C(=O)OCc1ccccc1`, the cytotoxicity call is “inactive”. For `NNCCc1ccccc1`, the cytotoxicity call was “inactive”. As for `Cc1ccc(S(=O)(=O)Nc2ccc3c(c2)CC(=O)N([C@H](C)CO)C[C@@H](C)[C@@H](CN(C)S(=O)(=O)c2c(C)noc2C)O3)cc1`, the entry is “inactive”.

With `C[C@@H]1CN([C@@H](C)CO)C(=O)c2cc(NC(=O)Nc3ccccc3)ccc2O[C@H]1CN(C)Cc1ccc(Oc2ccccc2)cc1`, the cytotoxicity call is “active”. `COc1ccc(CN(C)C[C@H]2Oc3ccc(NC(=O)Nc4cccc5ccccc45)cc3C(=O)N([C@H](C)CO)C[C@H]2C)cc1`: the cytotoxicity call is “inactive”.

Consider `CO[C@@H]1CN(C)C(=O)c2cc(NC(=O)Nc3cccc(Cl)c3)ccc2OC[C@H](C)N(C(=O)Nc2c(C)noc2C)C[C@@H]1C`, for which the cytotoxicity call was “inactive”.

Turning to `CC(=O)[C@]1(O)Cc2c(O)c3c(c(O)c2[C@@H](O[C@@H]2C[C@@H](N)[C@H](O)[C@@H](C)O2)C1)C(=O)c1c(O)cccc1C3=O`, the cytotoxicity call was “active”. For the compound `C[C@H]1CN([C@@H](C)CO)C(=O)c2cc(NC(=O)Cn3cnnn3)ccc2O[C@@H]1CN(C)S(=O)(=O)c1ccc(Cl)cc1`, the cytotoxicity call is “inactive”. `CC(=O)OCC(=O)O[C@@H]1[C@H]2[C@@H](OC(=O)c3ccccc3)[C@@H](C)C[C@]2(O)[C@H](OC(C)=O)[C@@]2(C)[C@H](OC(C)=O)[C@]1(OC(C)=O)C[C@H]1C(=O)C(C)(C)C[C@@H]12`: the cytotoxicity call was “inactive”. In the case of `CC=Cc1ccc2n(c1=O)C[C@@H]1[C@@H](CO)[C@H](C(=O)NCCc3cn(C)cn3)[C@H]2N1C(=O)C1CC1`, the cytotoxicity call is “inactive”. In the case of `COc1ccc(CN(C)C[C@H]2OCCCC[C@H](C)Oc3ccc(NC(=O)Nc4ccc(C(F)(F)F)cc4)cc3C(=O)N([C@@H](C)CO)C[C@@H]2C)cc1`, the cytotoxicity call was “active”. As for `O=C(N/N=C/[C@@H](O)[C@H](O)[C@H](O)CO)c1ccccc1O`, the cytotoxicity call was “inactive”. In the case of `Cc1ccc(S[C@]2(C(=O)NCc3ccccc3)CC(=O)N(Cc3ccccc3C(F)(F)F)[C@@H]2c2ccc(CO)cc2I)cc1`, the cytotoxicity call is “inactive”. The value for `COc1ccc(NC(=O)Nc2cccc3c2O[C@H](CN(C)S(=O)(=O)c2cn(C)cn2)[C@H](C)CN([C@@H](C)CO)C3=O)cc1` was “inactive”. Consider `Cc1noc(C)c1NC(=O)N(C)C[C@H]1Oc2c(NC(=O)C3CC3)cccc2C(=O)N([C@H](C)CO)C[C@H]1C`, for which the cytotoxicity call was “inactive”.
